Among all 300,000 compounds or so, about 4,000 (1.3%) were called active. The full list was thinned out, with actives kept by preference. A number with no mark means an inactive call.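 The calls were made as follows: active = mean replicate score, as percent of positive control median, at least 50; inconclusive = mean below 50 but one replicate at or above 50; inactive = mean and every replicate below 50.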
Experiment: S. pyogenes SKKanGAS growth inhibitors in kanamycin, primary screen, streptokinase expression inhibitor project, SKKanGAS strain, BacTiter-Glo luminescence (AID 1662);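 also: strain carries kanamycin resistance gene driven by streptokinase promoter and grows in 40 µg/ml kanamycin; loss of luminescence reflects streptokinase promoter inhibition or plain growth inhibition; 0% = median of DMSO wells and 100% = positive control at its reference dose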
Conditions: 6 h, at 7.5 µM, hits give high values

Row | SMILES | inhibition
1 | N#CCSc1nc2ccc(N3CCOCC3)cc2c(=O)n1CCc1ccccc1 | 71.7% (active)
2 | COc1ccc(N2CCC(CNC(=S)Nc3c(C)cccc3C)C2)cc1 (stereo unspecified) | -4.36%
3 | O=C(Nc1ccccc1Cl)NC1(C(=O)N2CCOCC2)CCCCC1 | -13%
4 | COc1ccccc1CCC(=O)OCC(=O)N1CCN(S(=O)(=O)c2ccc(C)cc2C)CC1 | -9.85%
5 | CSc1c(SCc2ccccc2)cnn(Cc2ccccc2)c1=O | 66.2% (active)
6 | CCn1ccnc1CNC(=O)CC1C(=O)NCCN1CCCc1ccccc1 (stereo unspecified) | -0.266%
7 | CCc1c(C)c2ccc(OC3CCCCC3=O)cc2oc1=O (stereo unspecified) | -6.62%
8 | CCOC(=O)N1CCN(c2cc(C)c([N+](=O)[O-])cc2F)CC1 | 15.6%
9 | CCc1ccc(N(CC(=O)NCc2cccnc2)S(=O)(=O)c2ccccc2)cc1 | -18.2%
10 | O=C(Nc1ccc2oc(-c3ccccc3F)nc2c1)c1ccco1 | -5.59%
11 | Cc1ccc(S(=O)(=O)NCCc2nnc3ccc(SCc4cccnc4)nn23)cc1 | 4.92%
12 | Cc1ccc(CNC(=O)CCN2C(=O)[C@@H]3Cc4ccccc4CN3C2=O)cc1 | 4.22%
13 | Cc1cc(C)c(S(=O)(=O)Nc2c(C)n(C)n(-c3ccccc3)c2=O)cc1[N+](=O)[O-] | 4.05%
14 | CN(CCO)c1ccc(/C=N/Nc2nncc3ccccc23)cc1 | 68.8% (active)
15 | COc1ccc(C(CNC(=O)c2cccc(NS(=O)(=O)c3ccc(C)c(F)c3)c2)N2CCCC2)cc1 (stereo unspecified) | -16%
16 | CC(c1cccnc1)N(CCN(C)C)C(=O)Nc1ccc(Cl)c(Cl)c1 (stereo unspecified) | -0.312%
17 | O=C(O)CCC(=O)Nc1ccc(OCC2CCCO2)cc1 (stereo unspecified) | 1.88%
18 | O=S(=O)(Nc1cccc(-c2ccc(N3CCOCC3)nn2)c1)c1ccc(Cl)c(Cl)c1 | 53.5% (active)
19 | CC(=O)Oc1ccc(-c2cccc(C(=O)N3CCCCC3)c2)cc1 | -5.29%
20 | Nc1nonc1-n1nnc(C(=O)N/N=C/c2ccccc2O)c1CN1CCCC1 | -2.71%
21 | Cc1cc(C(=O)CCC(=O)NNC(=O)c2ccccc2O)c(C)s1 | 12.7%

Row | SMILES | inhibition
22 | O=C(COC(=O)c1ccc(Oc2ccccc2)cc1)Nc1nnc(-c2ccccc2)o1 | 79.8% (active)
23 | CC1CCCCC1NC(=O)CCS(=O)(=O)c1ccc2c(c1)NC(=O)CO2 (stereo unspecified) | 6.59%
24 | CN(C)c1ccc(/C=N/N(Cc2ccccc2)c2ccccc2)cc1 | -5.9%
25 | COc1ccc(-c2cn(-c3ccc(OC)cc3)c(=S)[nH]2)cc1 | -13.9%
26 | CCCCSc1nc2c(c(=O)n1CC)SC(C)C2 (stereo unspecified) | -4.67%
27 | CN(C)CCN(Cc1ccccc1)S(=O)(=O)c1csc(C(N)=O)c1 | -1.24%
28 | COc1cc(C2C(C(=O)c3ccco3)=C(O)C(=O)N2c2cc(C)on2)ccc1OCc1ccccc1 (stereo unspecified) | 2.64%
29 | Cn1c(-c2ccc(C(=O)c3ccccc3)s2)nc2ccccc21 | -1.65%
30 | CC1(C)c2[nH]c3ccccc3c2C[C@H]2C(=O)N(N)CC(=O)N21 | 1.39%
31 | COc1cccc(CNC(=O)Cc2csc(Nc3nc(=S)[nH]c4ccccc34)n2)c1 | 5.91%
32 | O=C(N/N=C/c1ccccc1O)C1CCCC1 | 73.1% (active)
33 | CCOc1ccccc1/C=N/Nc1nc2ccccc2o1 | 2.09%
34 | Cn1sc(NC(=O)c2ccccc2)nc1=O | 1.73%
35 | COc1cc(/C=N/Nc2nc3ccccc3s2)ccc1O | -7.58%
36 | O=C(NNC1=C(C(=O)C(F)(F)F)CCC1)c1ccncc1 | 18.5%
37 | COC(=O)N/N=C/c1ccc(-c2ccc(Cl)c(Cl)c2)o1 | -12.4%
38 | Cc1nnc(SCC(=O)Nc2cccc(N)c2)n1-c1ccccc1 | 8.19%
39 | O=C(CSc1nc(Nc2ccccc2)nc(N2CCOCC2)n1)Nc1cc(Cl)ccc1O | 78.3% (active)
40 | O=C(CCn1c(=O)[nH]c2ccccc2c1=O)NCCCN1CCN(c2cccc(Cl)c2)CC1 | 2.26%
41 | CC(C)c1ccccc1OCC(O)CN(CC(O)COc1cccc2ccccc12)C(C)C (stereo unspecified) | 97.9% (active)
42 | O=C1NN(c2ccccc2)C(=O)/C1=C/c1ccc(-c2cccc(C(=O)O)c2)o1 | -2.46%

Row | SMILES | inhibition
43 | O=C1c2ccccc2S(=O)(=O)c2cc(N3CCN(c4ccccn4)CC3)ccc21 | 14.1%
44 | CC(NS(=O)(=O)c1ccc(Br)cc1)C(=O)NCC1CCCO1 (stereo unspecified) | -0.664%
45 | O=C(Nc1ccc(Cl)c(Cl)c1)N1CC=C(c2ccccc2)CC1 | 58.4% (active)
46 | Cc1scc(C(=O)NNC(=S)NCC(C)C)c1C | -0.356%
47 | CC(C)(C)N1C(=O)[C@H]2[C@@H](c3ccc(Br)cc3)N3C(=O)N(c4cccc(Cl)c4)C(=O)[C@@]3(C)[C@H]2C1=O | -0.18%
48 | O=C(NCCC1CCCCN1S(=O)(=O)c1ccc(Cl)cc1)C(=O)NCc1ccco1 (stereo unspecified) | -16.2%
49 | O=C(Nc1c2c(nn1-c1ccccc1)CS(=O)(=O)C2)C1CCCC1 | -3.29%
50 | Cc1ccccc1-n1c(SCC(=O)Nc2cccc3ccccc23)nc(O)cc1=O | 18.6%
51 | COc1ccccc1N1CCN(c2ncnc3sc(C)c(-c4ccccc4)c23)CC1 | 35.4%
52 | Cc1cc(Cl)c2oc(C(=O)N(C)C(C)c3ccccn3)c(C)c2c1 (stereo unspecified) | 8.03%
53 | COc1cccc(N(C(=O)c2snc(C(N)=O)c2N)C(C(=O)NCC2CCCO2)c2c[nH]c3ccccc23)c1 (stereo unspecified) | 3.94%
54 | C=CC1=C(C(=O)O)N2C(=O)[C@@H](NC(=O)/C(=N/OCC(=O)O)c3csc(N)n3)[C@H]2SC1 | 109% (active)
55 | O=C(COC(=O)c1ccccc1Br)Nc1nnc(-c2ccccc2)o1 | 72.3% (active)
56 | COc1ccc(C(=O)NC2=NCCS2)c(OC)c1 | -2.91%
57 | O=C(Nc1ccccc1Cl)/C(Cl)=C(\Cl)S(=O)c1ccccc1 (stereo unspecified) | 75.1% (active)
58 | CCCCn1c(SCC(=O)NCC2CCCO2)nc2ccc(N3CCOCC3)cc2c1=O (stereo unspecified) | 2.53%
59 | C[C@H]1[C@H]2c3nc4ccccc4n3C[C@H]1ON2C1CCCCC1 | -3.38%
60 | COc1cc(N/C=C2\CC(=O)NC(C)=C2C#N)cc(OC)c1OC | -0.282%
61 | CCOC(=O)/C(C#N)=C/c1cn(CCC(=O)O)nc1-c1ccc(Br)cc1 | -0.784%

— PubChem BioAssay AID1662 (Broad Institute, 2009)
